Measurements: PubChem BioAssay (NCI)
About 79,000 compounds went through this panel and 15% of them were active in at least one assay; those are over-represented in the sample as a whole. Values without a mark were called inactive. Activity calls are given as the source filed them. Rule as the data show it: active = growth inhibition above about 70%; inactive = the rest.

Columns and labels:
[1] = NCI Yeast Anticancer Drug Screen. Data for the rad50 strain (AID 155);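 also: 0% = growth of vehicle-only cultures of the same strain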; conditions: S. cerevisiae rad50 strain growth inhibition, stronger effect = higher value
Outline: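 Inhibition values express reduced yeast growth in compound-treated cultures relative to vehicle-treated controls.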

[2] = NCI Yeast Anticancer Drug Screen. Data for the mec2-1 strain (AID 157); conditions: S. cerevisiae mec2-1 strain, stronger effect = higher value
Outline: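 mec2-1 yeast strain, carrying an alteration in DNA damage repair or cell cycle control, was exposed to compounds; growth inhibition was measured relative to vehicle-treated controls.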

[3] = NCI Yeast Anticancer Drug Screen. Data for the sgs1 mgt1 strain (AID 161);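 also: 0% = growth of cultures given vehicle only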; conditions: S. cerevisiae sgs1 mgt1 strain, stronger effect = higher value
Outline: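 Growth of a repair-deficient yeast mutant was monitored after compound treatment and expressed as inhibition relative to vehicle-treated cultures.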

[4] = NCI Yeast Anticancer Drug Screen. Data for the cln2 rad14 strain (AID 165);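 also: 0% = growth equal to vehicle treated cultures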; conditions: S. cerevisiae cln2 rad14 strain, stronger effect = higher value
Outline: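 Yeast carrying cln2 and rad14 alterations (cell cycle control and DNA damage repair) were exposed to compounds. Growth inhibition was measured against vehicle-treated controls.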

[5] = NCI Yeast Anticancer Drug Screen. Data for the bub3 strain (AID 167); conditions: S. cerevisiae bub3 mutant strain, stronger effect = higher value
Outline: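 Steps: expose the mutant yeast strain to compound; grow alongside vehicle-treated cultures; measure growth; express inhibition against the vehicle cultures.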

[6] = NCI Yeast Anticancer Drug Screen. Data for the mlh1 rad18 strain (AID 175); conditions: S. cerevisiae mlh1 rad18 strain growth inhibition, stronger effect = higher value
Outline: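 Growth inhibition of the yeast strain was measured after compound exposure and expressed relative to vehicle-treated controls. The strain carries defined defects in DNA damage repair.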

[7] = at 5.0 µM (retest, dose inferred, filed as 0.5)
[8] = at 50.0 µM (retest, dose inferred, filed as 5.0)

Row | SMILES | growth inhibition [1, 7] | growth inhibition [1, 8] | growth inhibition ([1]; at 50.0 µM) | growth inhibition [2, 7] | growth inhibition [2, 8] | growth inhibition ([2]; at 50.0 µM) | growth inhibition [3, 7] | growth inhibition [3, 8] | growth inhibition ([3]; at 50.0 µM) | growth inhibition [4, 7] [%] | growth inhibition [4, 8] | growth inhibition ([4]; at 50.0 µM) | growth inhibition [5, 7] | growth inhibition [5, 8] | growth inhibition ([5]; at 50.0 µM) | growth inhibition [6, 7] | growth inhibition [6, 8] | growth inhibition ([6]; at 50.0 µM)
1 | O=C(CC(=O)c1ccccc1)CC1(O)CCCCC1 | 22% | 42% | 61.1% | 2% | 16% | 78.9% (active) | 4% | 34% | 79.9% (active) | -9 | 14% | 50.4% | 15% | 86% (active) | 96% (active) | 6% | 29% | 89.1% (active)
2 | N#CSCCSC#N | 5% | 95% (active) | 76% (active) | -1% | 93% (active) | 82.5% (active) | 4% | 91% (active) | 87.2% (active) | 6 | 86% (active) | 40.3% | 9% | 96% (active) | 81.8% (active) | 3% | 95% (active) | 83.7% (active)
3 | Cn1cc(C2=CC(=O)C=CC2=O)c2ccccc21 | 0% | 97% (active) | 98.1% (active) | 8% | 99% (active) | 98.6% (active) | 4% | 98% (active) | 98.8% (active) | -2 | 98% (active) | 98.2% (active) | -4% | 97% (active) | 98.2% (active) | 2% | 98% (active) | 98.5% (active)
4 | O=[N+]([O-])c1ccc(-c2nc3ccc(F)cc3[nH]2)o1 | 73% (active) | 99% (active) | 99.6% (active) | 90% (active) | 99% (active) | 99.8% (active) | 86% (active) | 100% (active) | 99.7% (active) | 34 | 98% (active) | 98.5% (active) | 70% (active) | 100% (active) | 99.7% (active) | 94% (active) | 99% (active) | 99.7% (active)
5 | CN(Cc1cnc2nc(N)nc(N)c2n1)c1ccc(C(=O)NC(CCC(=O)O)C(=O)O)cc1 (stereo not given) | 2% | 5% | 37.2% | -16% | 79% (active) | 88% (active) | 9% | 53% | 45.8% | 0 | -10% | 1.4% | 1% | -6% | -9.7% | -19% | -9% | 25.1%
6 | CCN(CC)C(=O)C1(OC(C)=O)CCCCC1 | 0% | 0% | -2.4% | -21% | -1% | -5.65% | 0% | -2% | 9.9% | 3 | 0% | 36.8% | -6% | -2% | 2.1% | 1% | 0% | -80.8%
7 | CC(=O)OC1(C)C(=C(Cl)Cl)C2c3ccccc3C1c1ccccc12 (stereo not given) | 0% | 91% (active) | 92.7% (active) | 19% | 88% (active) | 82.2% (active) | 2% | 92% (active) | 94.3% (active) | 7 | 89% (active) | 64.4% | -4% | 93% (active) | 93.2% (active) | 10% | 91% (active) | 93.8% (active)
8 | COc1cc(OC)cc(C2OC3=C(Nc4ccc([N+](=O)[O-])cc4N3)C2=O)c1 (stereo not given) | 2% | 60% | 86.8% (active) | 10% | 40% | 59.8% | 30% | 50% | 81.1% (active) | 11 | 29% | 57% | 24% | 16% | 51.2% | -4% | 49% | 82.4% (active)
9 | O=c1[nH]c2ccccc2nc1CBr | 5% | 95% (active) | 30.9% | 16% | 99% (active) | 71.2% (active) | 8% | 98% (active) | 91.2% (active) | 0 | 95% (active) | 1.85% | 14% | 98% (active) | 90.2% (active) | 16% | 99% (active) | 91.1% (active)
10 | COc1ccc(C(SCC(N)C(=O)O)(c2ccc(OC)cc2)c2ccc(OC)cc2)cc1 (stereo not given) | -11% | 97% (active) | 94.7% (active) | -7% | 99% (active) | 96.3% (active) | -4% | 99% (active) | 96.3% (active) | -7 | 98% (active) | 94.7% (active) | 15% | 98% (active) | 96.5% (active) | -6% | 98% (active) | 96% (active)
11 | CC1=C(C(=O)Nc2ccccc2)C(c2ccccc2F)C(C(=O)Nc2ccccc2)=C(C)N1 | -3% | 27% | 48.4% | -4% | 11% | 44% | -4% | 17% | 31.3% | 0 | 37% | -19.1% | -2% | 28% | 11.6% | -5% | 47% | 50.5%
12 | O=C1CSC(c2cccc([N+](=O)[O-])c2)N1c1ccc(-c2ccc(-n3c(-c4ccccc4)nc4ccccc4c3=O)cc2)cc1 (stereo not given) | -12% | 72% (active) | 25.1% | -2% | 36% | 59.5% | 2% | 78% (active) | -29.4% | 26 | 48% | 34% | -12% | 91% (active) | 87.8% (active) | 9% | 90% (active) | 83.2% (active)
13 | COC(=O)c1ncc(Cl)cc1Cl | 3% | -4% | 59.9% | 0% | -7% | 39.8% | 0% | -7% | 58.8% | 7 | -7% | 22.1% | 1% | -19% | 38.4% | 0% | -1% | 46.4%
14 | CC(C)c1ccc(C(=O)OC2CCCCC2)cc1 | 7% | 97% (active) | 73.3% (active) | 8% | 100% (active) | 9.4% | 7% | 96% (active) | 46% | 4 | 98% (active) | 58.1% | 1% | 100% (active) | 88.7% (active) | 2% | 96% (active) | 62.2%
15 | CCOc1ccc(-c2nc3ccc(-c4nc5ccc(N6CCN(C)CC6)cc5[nH]4)cc3[nH]2)cc1 | 28% | 98% (active) | 88.7% (active) | 23% | 99% (active) | 92.9% (active) | 42% | 99% (active) | 90.2% (active) | 31 | 52% | 91.5% (active) | 41% | 98% (active) | 89.1% (active) | 57% | 98% (active) | 89% (active)
16 | CCCCCCCCCC(=O)NN=C(C)C | -129% | 54% | 93.1% (active) | -49% | 45% | 83.2% (active) | -59% | 75% (active) | -2.75% | -67 | 81% (active) | 88.2% (active) | -72% | 41% | 88% (active) | -131% | 46% | 90.8% (active)
17 | OC[P+](CO)(CO)C12CC3CC(CC(C3)C1)C2 | 12% | 13% | 48.5% | 8% | 11% | 71.1% (active) | 35% | 49% | 69.8% | 18 | 30% | 67.8% | 5% | 40% | 78% (active) | 11% | 25% | 89% (active)
18 | Cc1cccc2cc3c(cc12)c(C)cc1ccccc13 | -4% | 6% | 64.4% | -6% | -9% | 75.1% (active) | -4% | 30% | 53% | -1 | 1% | 51% | -22% | -12% | 61% | -17% | 2% | 63.6%
19 | OC1(C2c3ccccc3-c3ccccc32)c2ccccc2-c2ccccc21 | 66% | 90% (active) | 94.4% (active) | 38% | 94% (active) | 80.7% (active) | 45% | 94% (active) | 94.3% (active) | 11 | 90% (active) | 52.1% | 28% | 92% (active) | 81.1% (active) | 84% (active) | 93% (active) | 94.6% (active)
20 | O=C(O)C1CC2C3(Cl)C(Cl)=C(Cl)C(Cl)C2(CC1c1c2ccc(=O)c(O)c-2oc2c(O)c(O)ccc12)C3(Cl)Cl (stereo not given) | 5% | 96% (active) | 49.9% | 21% | 97% (active) | 49.6% | 3% | 97% (active) | -0.25% | 9 | 93% (active) | 53.2% | -2% | 96% (active) | 46.2% | 4% | 95% (active) | 51.5%
